# In PubChem BioAssay (EPA / NIEHS):
# Results filed as inconclusive are left out. Active and inactive are the calls of the source. Rule for the calls: active = hit-call score of the fitted dose curve at least 0.9, where 1 is the maximum; inconclusive = response in the unintended direction; inactive = score below 0.9.
# Test: TOX21_PR_LUC_Followup_Antagonist_viability: Viability Assessment in the Tox21 HEK293 Progesterone Receptor (PR) Antagonism Luciferase Follow-Up Assay (AID 2283940)
# Text: TOX21_PR_LUC_Followup is a secondary assay for specificity for the TOX21_PR_BLA_Agonist assay. To differentiate true PR agonists from cytotoxic substances, this follow up assay is multiplexed with a cell viability assay.TOX21_PR_LUC_Followup_Antagonist_viability is an assay readout measuring cellular ATP content and detected with CellTiter-Glo Luciferase-coupled ATP quantitation.TOX21_PR_LUC_Followup_Antagonist_viability used a type of viability reporter where loss-of-signal activity can be used to understand changes in the cell viability. Furthermore, this assay endpoint can be referred to as a secondary readout, because this assay has produced multiple assay endpoints where this one serves a viability function. To generalize the intended target to other relatable targets, this assay endpoint is annotated to the cell cycle intended target family, where the subfamily is cytotoxicity.
# Quality Control Precautions: Maintain cells below 85-90% confluence in culture medium. For assay purpose, the cells should be cultured in assay medium with 10% charcoal stripped FBS for 5 days with alternate day medium changed to fresh medium. Especially while in assay culture, the cells should not reach more than 85% confluence as they would become harder to detach if they reach over confluence.Assay Protocol: HEK293-PR-A-luc cells were dispensed at 3,000 cells/5 uL/well of culture medium into white wall/solid-bottom 1536-well plates using a Multidrop Combi (ThermoFisher Scientific, Waltham, MA) dispenser. After the assay plates were incubated at 37C and […] for 5 h, 23 nL of compounds dissolved in DMSO, positive controls or DMSO only was transferred to the assay plate by a Pintool station (Kalypsys, San Diego, CA). The plates were incubated at 37C and […] for 16 h. Then 4 uL of ONE-Glo reagent (Promega, Madison, WI) was added to each plate using a BioRAPTR Flying Reagent Dispenser (FRD) workstation (Beckman Coulter, Indianapolis, IN, USA) and luminescence was quantified on a ViewLux (PerkinElmer, Shelton, CT) plate reader after 30 min incubation at room temperature.
row,SMILES,outcome
1,CCC(=C(CC)c1ccc(O)cc1)c1ccc(O)cc1,inactive
2,Cc1ccc(/C=N/n2c(-c3ccccc3)csc2=S)cc1,inactive
3,CC(=O)OCC(=O)[C@@]1(O)CC[C@H]2[C@@H]3CCC4=CC(=O)C=C[C@]4(C)[C@H]3[C@@H](O)C[C@@]21C,inactive
4,C[C@]12CCC(=O)C=C1CC[C@@H]1[C@@H]2CC[C@@]2(C)[C@H]1CC[C@]2(O)C(=O)CO,inactive
5,CC(C)C[C@H](NC(=O)[C@H](CCc1ccccc1)NC(=O)CN1CCOCC1)C(=O)N[C@@H](Cc1ccccc1)C(=O)N[C@@H](CC(C)C)C(=O)[C@@]1(C)CO1,inactive
6,C[C@]12C=CC(=O)C=C1[C@@H](F)C[C@@H]1[C@@H]2[C@@H](O)C[C@@]2(C)[C@H]1CC[C@]2(O)C(=O)CO,inactive
7,COC(=O)C1=C(C)NC(COC(N)=O)=C(C(=O)OC(C)C)C1c1cccc(Cl)c1Cl (stereo not given),inactive
8,CC(=O)OCC(=O)[C@@]1(O)CC[C@H]2[C@@H]3CCC4=CC(=O)C=C[C@]4(C)[C@@]3(F)[C@@H](O)C[C@@]21C,inactive
9,CCn1c2ccccc2c2cc([N+](=O)[O-])ccc21,inactive
10,CCOC(=O)C1=C(C)NC(C)=C(C(=O)OC)C1c1cccc([N+](=O)[O-])c1 (stereo not given),inactive
11,Nc1ccccc1S(=O)(=O)c1ccccc1,inactive
12,CN(C1CCCCC1)S(=O)(=O)c1ccccc1N,inactive
13,Oc1ccc(N=Nc2ccccc2)cc1,inactive
14,COCCOC(=O)C1=C(C)NC(C)=C(C(=O)OC(C)C)C1c1cccc([N+](=O)[O-])c1 (stereo not given),inactive
15,C[C@]12CCC(=O)C=C1C=C[C@@H]1[C@@H]2CC[C@@]2(C)[C@H]1CC[C@@]21CCC(=O)O1,inactive
16,O=C(Nc1ccc(Cl)c(Cl)c1)C1CC1,inactive
17,CC(C)C[C@H](NC(=O)[C@H](Cc1ccccc1)NC(=O)c1cnccn1)B(O)O,inactive
18,CC(COc1ccccc1)N(CCCl)Cc1ccccc1 (stereo not given),inactive

row,SMILES,outcome
1,C#C[C@]1(O)CC[C@H]2[C@@H]3CCc4cc(OC5CCCC5)ccc4[C@H]3CC[C@@]21C,inactive
2,O=C1Nc2ccc(Cl)cc2[C@@](C#CC2CC2)(C(F)(F)F)O1,inactive
3,CCCCN1CCCC1C(=O)Nc1c(C)cc(C)cc1C (stereo not given),inactive
4,C[C@@H]1C[C@H]2[C@@H]3C[C@H](F)C4=CC(=O)C(Cl)=C[C@]4(C)[C@@]3(F)[C@@H](O)C[C@]2(C)[C@@]1(O)C(=O)CO,inactive
5,COC(=O)C1=C(C)NC(C)=C(C(=O)OCC(C)=O)C1c1ccccc1[N+](=O)[O-] (stereo not given),inactive
6,c1cc[c]([Bi]([c]2ccccc2)[c]2ccccc2)cc1,inactive
7,C[C@]12CCC(=O)C=C1[C@@H]1C[C@@H]1[C@H]1[C@@H]3[C@@H]4C[C@@H]4[C@@]4(CCC(=O)O4)[C@@]3(C)CC[C@@H]12,inactive
8,COCCOC(=O)C1=C(C)NC(C)=C(C(=O)OC/C=C/c2ccccc2)C1c1cccc([N+](=O)[O-])c1 (stereo not given),inactive
9,C[C@H]1C[C@H]2[C@@H]3CCC4=CC(=O)C=C[C@]4(C)[C@@]3(Cl)[C@@H](O)C[C@]2(C)[C@@]1(O)C(=O)CO,inactive
10,C=C1C(CCl)(CCl)C2(Cl)C(Cl)C(Cl)C1(Cl)C2(Cl)Cl (stereo not given),inactive
11,c1ccc2c(c1)CCc1ccccc1N2,inactive
12,C[C@H]1C[C@H]2[C@@H]3CCC4=CC(=O)C=C[C@]4(C)[C@@]3(F)[C@@H](O)C[C@]2(C)[C@@]1(O)C(=O)CO,inactive
13,CC1(C)CCC(C)(C)c2cc(NC(=O)c3ccc(C(=O)O)cc3)ccc21,inactive
14,N#C/C(=C1/SC[C@@H](c2ccc(Cl)cc2Cl)S1)n1ccnc1,inactive
15,COC(=O)C1=C(C)NC(C)=C(C(=O)OCCN2CCN(C(c3ccccc3)c3ccccc3)CC2)C1c1cccc([N+](=O)[O-])c1 (stereo not given),inactive
16,NC(=O)n1c(O)c(C(=O)c2cccs2)c2cc(Cl)ccc21,inactive
17,Oc1ccc2c(c1)Cc1ccccc1-2,inactive
